Assay results: PubChem BioAssay (NCATS)
Inconclusive results are not listed. Entries that show only a call come without a potency. The source made the active and inactive calls. Calls follow the shape of the dose curve; as a rule, active = well fitted cell-killing curve with a large enough effect; inconclusive = small, poorly fitted or top-dose-only effect, or effect the other way; inactive = no such curve, though single readings can be large or run the other way.

Experiment: Quantitative High-Throughput drug screen in 47 multiple myeloma cell lines against the NCATS MIPE library collection: KMS11_JCRBsus cell viability assay (AID 1919873); also: nearly all actives have a fitted effect of over 50% in size
Conditions: KMS11 myeloma viability, CellTiter-Glo ATP luminescence, 48 h; series mostly up to 45.8 µM
Procedure, shortened: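 Plated at 500 cells per well, myeloma lines received MIPE 4.0 compounds by pin tool. Following 48 h culture at 37 °C, CellTiter-Glo luminescence gave viability relative to DMSO and media-only controls.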
Potency is read from the fitted curve at half-maximal effect.

**Q.** Which Potency does the source give for `O=C(O)CCNC(=O)c1ccc(N=Nc2ccc(O)c(C(=O)O)c2)cc1` here?
**A.** Its Potency is “inactive”.

**Q.** With `Cc1cc2c(s1)Nc1ccccc1N=C2N1CCN(C)CC1` as the compound, how does the Potency read?
**A.** The Potency was “inactive”.

**Q.** Which Potency does the source give for `CC(C)c1ccc2oc3nc(N)c(C(=O)O)cc3c(=O)c2c1` here?
**A.** Its Potency is “inactive”.

**Q.** For `CCOc1cc(CC(=O)N[C@@H](CC(C)C)c2ccccc2N2CCCCC2)ccc1C(=O)O`, which Potency is on record?
**A.** The Potency was “inactive”.

**Q.** Which Potency does the source give for `CN(C)CCc1c[nH]c2ccc(Cn3cncn3)cc12` here?
**A.** The Potency was “inactive”.

**Q.** Which Potency does the source give for `O=C(c1ccccc1)c1ccc2n1CCC2C(=O)O` (configuration not stated) here?
**A.** Its Potency is 13.2 µM (active).

**Q.** Which Potency does the source give for `CCc1nc(N)nc(N)c1-c1ccc(Cl)cc1` here?
**A.** Its Potency is 16.6 µM (active).

**Q.** Which Potency does the source give for `CCCCN(CCCC)CCC(O)c1cc2c(Cl)cc(Cl)cc2c2cc(C(F)(F)F)ccc12` (configuration not stated) here?
**A.** Its Potency is “inactive”.

**Q.** For `CC1(C)CCC(C)(C)c2cc(NC(=O)c3ccc(C(=O)O)cc3)ccc21`, which Potency is on record?
**A.** The Potency was 4.18 µM (active).

**Q.** Which Potency does the source give for `CCOC(=O)C(C)Oc1cccc2c(=O)n(CC(=O)Nc3ccc4c(c3)OCCO4)ccc12` (configuration not stated) here?
**A.** The Potency was “inactive”.

**Q.** Which Potency does the source give for `CC(C)Oc1ccc2c(=O)c(-c3ccccc3)coc2c1` here?
**A.** The Potency was “inactive”.

**Q.** Which Potency does the source give for `Nc1ccc(S(N)(=O)=O)cc1` here?
**A.** Its Potency is “inactive”.

**Q.** With `COC(=O)C1=C(C)NC(C)=C(C(=O)OCCCN2CCC(c3ccccc3)(c3ccccc3)CC2)C1c1cccc([N+](=O)[O-])c1` (configuration not stated) as the compound, how does the Potency read?
**A.** Its Potency is “inactive”.

**Q.** For `C[C@@H](N)C1CCC(C(=O)Nc2ccncc2)CC1` (some centres not stated), which Potency is on record?
**A.** The Potency was “inactive”.

**Q.** Which Potency does the source give for `C[C@]12CCC(=O)C=C1CC[C@@H]1[C@H]2[C@@H](O)C[C@@]2(C)[C@H]1CC[C@]2(O)C(=O)CO` here?
**A.** The Potency was 0.187 µM (active).

**Q.** With `C[C@H](Cc1ccc(O)c(O)c1)[C@@H](C)Cc1ccc(O)c(O)c1` as the compound, how does the Potency read?
**A.** The Potency was 18.7 µM (active).

**Q.** With `C=C(c1ccc(C(=O)O)cc1)c1cc2c(cc1C)C(C)(C)CCC2(C)C` as the compound, how does the Potency read?
**A.** The Potency was “inactive”.
